These results are taken from PubChem BioAssay.

Where “and” joins values, the source holds several entries; their conditions need not be identical. Equal values may be shown once. Calls of active or inactive are those of the source.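 How the source made its calls, unless noted: active means compounds whose cell count with miR-34 switched on is under 0.7 times the count with it off; inactive means the rest.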

The nature of assay [1]: viability loss with induced miR-34 in A549 – imaging, A549 dox-inducible miR-34, nuclei and caspase counts, primary screen (AID 1347080). Particulars: A549 miR-34 inducible, Hoechst nuclei count, 48 h.
Assay [2] can be described thus: blockers of cellular phospholipid synthesis – cell-based, LOPAC library, screen 4, primary screen (AID 1347384; call rule not given here). Particulars: animal cells, phospholipid biosynthesis inhibition screen; at 10 µM.
Assay [3] is described as follows: compounds altering HSF1 focus formation in cells – imaging, Selleck Cancer Library (AID 1347162; in the data active means plate-normalised HSF1 focus index below about 0.46). Particulars: human cells, HSF1 nuclear foci imaging, at 10 µM; SSMD: measured here: HSF1 foci SSMD mean; cell count: measured here: cell number; plate-normalised HSF1 focus index: stronger effect = lower value.
Assay [4] is described as follows: MELAS cybrid and Rieske KO viability enhancers – cell-based, MELAS cybrids, Rieske KO mouse fibroblasts, CellTiter-Glo, primary screen (AID 1508586;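 active means mean z-score across replicates of 1.96 or higher in either the MELAS or the Rieske mutant cell line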;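 further: z relative to plate mean and SD of compound and empty wells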). Particulars: low glucose. Background: ATP-based viability assays read luminescence as a measure of living cells.
The mark [5] stands for this setting: stronger effect = lower value, cell number ratio, induced over uninduced.
[6] abbreviates: measured here: relative caspase fold change +Dox/-Dox.
Setting [7] is: measured here: total cells with miR-34 induction, stronger effect = lower value.
Where [8] appears, read: measured here: total cells without miR-34 induction.
Where [9] appears, read: MELAS cybrid survival, CellTiter-Glo 48 h, stronger effect = higher value.
Where [10] appears, read: Rieske KO mouse fibroblast survival, CellTiter-Glo 72 h.

With `O=C(c1ccc(F)cc1)C1CCN(CCn2c(=S)[nH]c3ccccc3c2=O)CC1`, the fold change in assay [1] (setting [5]) was 0.921 (inactive) and 0.889 (inactive); in assay [1] (setting [6]), 1.65 and 1.01. Besides, the cell count in assay [1] (setting [7]) was 8480 and 7360; in assay [1] (setting [8]), 9210 and 8290.
For `CC[N+](C)(CC)CCOC(=O)C(O)(c1ccccc1)C1CCCCC1` (centres undefined), the results for the fold change in assay [1] (setting [5]) and in assay [1] (setting [6]) were 0.958 (inactive) and 1.3, respectively. The cell count in assay [1] (setting [7]) was determined as 8830; in assay [1] (setting [8]), 9210.
On to `O=C1C(O)=C(O)C(=O)C(O)=C1O`, for which the fold change in assay [1] (setting [5]) is 0.863 (inactive) and 0.913 (inactive); in assay [1] (setting [6]), 1.35 and 4.01. Besides, the cell count is 9350 and 12000 in assay [1] (setting [7]); 10800 and 13100 in assay [1] (setting [8]).
Turning to `Cc1cccc(C(=O)O)c1O`, the fold change in assay [1] (setting [5]) is 0.963 (inactive); in assay [1] (setting [6]), 0.915. For the same compound, the cell count in assay [1] (setting [7]) is 8670; in assay [1] (setting [8]), 9000.
Taken in the same sequence, the figures for `COc1ccc(C2C(=O)c3ccccc3C2=O)cc1` were 0.879 (inactive), 2.05, 11100 and 12700.
Taken in the same sequence, the figures for `OCc1cccnc1` were 0.908 (inactive), 1.47, 8900 and 9800.
Taken in the same sequence, the figures for `CO[C@@]1(NC(=O)C(C(=O)O)c2ccc(O)cc2)C(=O)N2C(C(=O)O)=C(CSc3nnnn3C)CO[C@@H]21` (some centres undefined) were 0.852 (inactive), 0.729, 11300 and 13300.
Regarding `O=C(CCBr)N1CCN(C(=O)CCBr)CC1`, the values for the fold change in assay [1] (setting [5]) and in assay [1] (setting [6]) were 0.869 (inactive) and 2.68, respectively. Also, the cell count came out at 6360 in assay [1] (setting [7]) and 7310 in assay [1] (setting [8]).
Taken in the same sequence, the figures for `Nc1ccc(C(=O)O)cc1` were 0.846 (inactive), 0.809, 10600 and 12500.
For the compound `Nc1c2c(nc3c1CCC3)CCCC2`, the fold change in assay [1] (setting [5]) is 1.06 (inactive); in assay [1] (setting [6]) it was 2.56. Also, the cell count in assay [1] (setting [7]) is 10500; in assay [1] (setting [8]), 9920.
Taken in the same sequence, the figures for `C[C@@H]1CN(c2c(F)c(F)c3c(=O)c(C(=O)O)cn(C4CC4)c3c2F)C[C@H](C)N1` were 0.896 (inactive), 0.855, 8680 and 9690.
Taken in the same sequence, the figures for `O=c1c(-c2ccccc2)c1-c1ccccc1` were 0.804 (inactive), 1.52, 4690 and 5830.
On to `NC(=O)NC(=O)Cc1ccccc1`, for which the values for the fold change in assay [1] (setting [5]) and in assay [1] (setting [6]) were 0.88 (inactive) and 0.863, respectively. Also, the cell count in assay [1] (setting [7]) is 11800; in assay [1] (setting [8]) it was 13400.
Taken in the same sequence, the figures for `CO/N=C1\CN(c2nc3c(cc2F)c(=O)c(C(=O)O)cn3C2CC2)CC1CN` (centres undefined) were 0.847 (inactive), 1.93, 10700 and 12600.
Take `Cc1cc(C)cc(OCC2CNC(=O)O2)c1` (centres undefined): the fold change is 0.878 (inactive) in assay [1] (setting [5]) and 2.33 in assay [1] (setting [6]). The cell count was 10800 in assay [1] (setting [7]) and 12400 in assay [1] (setting [8]).
Taken in the same sequence, the figures for `COc1ccc(CN(CCN(C)C)c2ncccn2)cc1` were 0.86 (inactive), 3.03, 11900 and 13800.
Taken in the same sequence, the figures for `Nc1ccc(C(=O)Oc2ccccc2)c(O)c1` were 0.872 (inactive), 1.07, 9720 and 11100.
Taken in the same sequence, the figures for `O=C(O)[C@@H]1[C@H]2C[C@H]3c4[nH]c5ccccc5c4CCN3C[C@@H]2CC[C@@H]1O` were 0.933 (inactive), 1.33, 7540 and 8080.
Regarding `O=C(OCc1ccccc1)c1ccccc1`, the fold change in assay [1] (setting [5]) was 0.956 (inactive); in assay [1] (setting [6]), 3.44. The cell count in assay [1] (setting [7]) came out at 12000; in assay [1] (setting [8]), 12500.
Taken in the same sequence, the figures for `CCC(=O)O[C@H]1[C@H](O[C@@H]2[C@@H](C)[C@H](O[C@H]3C[C@@](C)(OC)[C@@H](O)[C@H](C)O3)[C@@H](C)C(=O)O[C@H](CC)[C@@](C)(O)[C@H](O)[C@@H](C)C(=O)[C@H](C)C[C@@]2(C)O)O[C@H](C)C[C@@H]1N(C)C` were 0.893 (inactive), 3.7, 11600 and 12900.
Taken in the same sequence, the figures for `O=C(O)c1ccc(S(=O)(=O)N(Cl)Cl)cc1` were 0.899 (inactive), 0.716, 11500 and 12800.
`NC[C@H]1O[C@H](O[C@H]2[C@H](O)[C@@H](O[C@H]3O[C@H](CO)[C@@H](O)[C@H](N)[C@H]3O)[C@H](N)C[C@@H]2N)[C@H](N)[C@@H](O)[C@@H]1O`: the fold change in assay [1] (setting [5]) was 0.901 (inactive); in assay [1] (setting [6]), 2.25. The figures for the cell count in assay [1] (setting [7]) and in assay [1] (setting [8]) were 11700 and 13000, respectively.
Taken in the same sequence, the figures for `CC(=O)Nc1ccc(S(=O)(=O)Nc2ccc([N+](=O)[O-])cc2)cc1` were 0.908 (inactive), 3.51, 11400 and 12500.
`CC(=O)Oc1cccc(O)c1`: the fold change in assay [1] (setting [5]) was 0.87 (inactive); in assay [1] (setting [6]), 5.2. Moreover, the results for the cell count in assay [1] (setting [7]) and in assay [1] (setting [8]) were 11300 and 13000, respectively.
On to `CN(C)CC[C@@H](c1ccc(Cl)cc1)c1ccccn1`, for which the fold change in assay [1] (setting [5]) was 1.01 (inactive); in assay [1] (setting [6]), 1.39. For the same compound, the cell count in assay [1] (setting [7]) was 9880; in assay [1] (setting [8]) it was 9740. The call in assay [2] was inactive.
`C[C@]12CC[C@@H]3c4ccc(O)cc4CC[C@H]3[C@@H]1CCC2=O`: the fold change in assay [1] (setting [5]) is 0.96 (inactive) and 0.932 (inactive) and 0.881 (inactive); in assay [1] (setting [6]), 1.22 and 1.44 and 1.06. Also, the cell count is 9000 and 8450 and 7620 in assay [1] (setting [7]); 9370 and 9060 and 8650 in assay [1] (setting [8]); 6870 in assay [3]. For the same compound, in assay [3], the SSMD came out at 2.44. Also, the plate-normalised HSF1 focus index in assay [3] is 1.13 (inactive). For the same compound, in assay [2], the result was inactive. Further, the z-score in assay [4] (setting [9]) was 0.711 (inactive) and 0.373 (inactive); in assay [4] (setting [10]) it was 0.46 and -0.298.
As for `C[C@H]1c2cccc(O)c2C(O)=C2C(=O)[C@]3(O)C(O)=C(C(N)=O)C(=O)[C@@H](N(C)C)[C@@H]3[C@@H](O)[C@@H]21`, the fold change is 0.948 (inactive) and 0.723 (inactive) and 0.815 (inactive) in assay [1] (setting [5]); 0.896 and 4.48 and 1.65 in assay [1] (setting [6]). The cell count was 1440 and 3910 and 7870 in assay [1] (setting [7]); 1520 and 5410 and 9650 in assay [1] (setting [8]). Moreover, the result in assay [2] was inactive. The z-score in assay [4] (setting [9]) is 0.0416 (inactive) and -0.292 (inactive); in assay [4] (setting [10]) it was -2.32 and -1.86.
Turning to `O=C1OC(c2ccc(O)cc2)(c2ccc(O)cc2)c2ccccc21`, the fold change in assay [1] (setting [5]) was 0.823 (inactive); in assay [1] (setting [6]) it was 1.14. In addition, the cell count was 10900 in assay [1] (setting [7]) and 13200 in assay [1] (setting [8]).
For `CCN1CCC[C@H]1CNC(=O)c1c(O)c(Cl)cc(Cl)c1OC`, the fold change in assay [1] (setting [5]) is 1 (inactive) and 0.9 (inactive) and 0.875 (inactive); in assay [1] (setting [6]), 1.23 and 0.728 and 0.77. For the same compound, the cell count in assay [1] (setting [7]) is 9930 and 9080 and 9820; in assay [1] (setting [8]) it was 9900 and 10100 and 11200. Moreover, in assay [2], the compound was classed as inactive. For the same compound, the z-score in assay [4] (setting [9]) is -0.782 (inactive) and -0.532 (inactive); in assay [4] (setting [10]) it was -0.0598 and -0.803.
